A selection: hits, their analogues and other compounds. The true share with any hit is near 21%.
Shiga inhibitor = Shiga toxin inhibition; inhibition, % at 38.7 µM; AID 2315; Vero cells, Shiga toxin protein synthesis inhibition reporter; hit rate 9.2% among 290,000; in the data active = inhibition mostly above about 28%, no sharp cut-off; inactive = mostly below about 43%; also: 0% is about no effect
Cycloheximide cs = counter-screen for Shiga toxin inhibitors: cycloheximide protein synthesis inhibition; AID 2314; cell reporter, cycloheximide protein synthesis inhibition counterscreen; max response, %; hit rate 12% among 300,000; in the data active = max response mostly above about 13%, no sharp cut-off; inactive = mostly below about 14%; also: read at 38.3 µM for the half of the compounds with a filed dose; 0% is about no effect
NS1 function inh = blocks influenza NS1 protein function; hit rate 0.4% among 270,000; Potency, µM (series often up to 46.1 µM), without a hit: at the top dose activity, positive = more growth; AID 2326; calls by dose curve; also: potency is read from the fitted curve at half-maximal effect; actives are rising curves; nearly all actives have a fitted effect of over 50% in size
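In this qHTS, NS1 from influenza A is expressed in budding yeast, where it slows growth. Cells are switched from glucose to 2% galactose medium (pH 6.0, -URA), treated with compound, and growth recovery is read at OD600.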
Pf growth 96h = P. falciparum growth inhibition at 96 hours | P. falciparum luciferase reporter growth, 96 h | Potency, µM (top dose mostly 28.7 µM), for the others: at the top dose activity change, negative = inhibition, most hits filed as inhibitors | hit rate 6.9% among 320,000; also: potency is read from the fitted curve at half-maximal effect; % is scaled to controls: 0 for no effect and ±100 for the full control effect
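P. falciparum expressing integrated firefly luciferase, in erythrocytes at 2% hematocrit, 0.05% parasitemia, incubated with compounds 96 h at 37 C, 5% CO2. Growth inhibition read as loss of luminescence; two-generation exposure targets delayed-death apicoplast inhibitors.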
Pf growth 48h = inhibits P. falciparum growth in the first generation, 48 h; hit rate 5.9% among 310,000; Potency, µM (doses to about 28.7 µM), for the others: at the highest dose activity change, negative = inhibition, most hits filed as inhibitors; AID 504832; P. falciparum luciferase growth in erythrocytes, 48 h; also: potency is read from the fitted curve at half-maximal effect; % is scaled to controls: 0 for no effect and ±100 for the full control effect
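Here the parasites carry a stable luciferase gene and grow inside erythrocytes in Albumax-based RPMI medium with compound for one erythrocytic cycle. Activity is scored as loss of luminescent signal.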
The depositor's hits bear a star; [ ] = another dose, or the depositor's remark. Unless noted, calls follow the shape of the dose curve; as a rule, active = well fitted inhibition curve with a large enough effect; inconclusive = small, poorly fitted or top-dose-only effect, or another doubt; inactive = no such curve, though single readings can be large or run the other way.

`COc1ccc(C(=O)Nc2cc(OC)cc3cccnc23)cc1` gave Shiga inhibitor 4.2, Cycloheximide cs 6.7, NS1 function inh -10.6%, Pf growth 96h 26.6% and Pf growth 48h 34.7%.
Screening COC(=O)c1oc2ccc(Br)cc2c1-n1cccc1 returned Shiga inhibitor -5.7, Cycloheximide cs -4.2, NS1 function inh -14.3%, Pf growth 96h inconclusive and Pf growth 48h 5.6%.
CCCn1c(N/N=C(C)\C=C\c2ccccc2)nc2c1c(=O)[nH]c(=O)n2C was read as Shiga inhibitor -17.4, Cycloheximide cs -2.4, Pf growth 96h 19.0% and Pf growth 48h -15.0%.
`CC(=O)NCCCC(=O)NNC1CC(=O)N(c2cccc(Cl)c2)C1=O` (stereo unspecified) gave Shiga inhibitor -4.8, Cycloheximide cs -2.6, NS1 function inh -5.9%, Pf growth 96h 20.1% and Pf growth 48h 9.3%.
COc1ccc(C(=O)NC(=S)N2CCCC2)cc1 was read as Shiga inhibitor -16.0, Cycloheximide cs -3.6, NS1 function inh 1.1%, Pf growth 96h 13.1µM* and Pf growth 48h 25.3%.
`Cc1cc(C(=O)Nc2cc(C)n(Cc3ccc(Cl)cc3)n2)no1` gave Shiga inhibitor 31.6, Cycloheximide cs 15.4, NS1 function inh -8.6%, Pf growth 96h inconclusive and Pf growth 48h 0.928µM*.
`CC1C(=O)N2CCCc3cc(NC(=O)C(=O)NCCc4c[nH]c5ccccc45)cc1c32` (stereo unspecified) gave Pf growth 96h 4.15µM* and Pf growth 48h 1.47µM*.
`COCC(=O)Nc1ccc2c(c1)OCC(=O)N2Cc1ccc(C)cc1` gave Shiga inhibitor 22.1, Cycloheximide cs 12.0*, NS1 function inh -4.5%, Pf growth 96h inconclusive and Pf growth 48h inconclusive.
COc1ccc(Cl)cc1NC(=O)CN(C)C(=O)c1cn(-c2ccccc2)nc1-c1cccnc1 was read as Pf growth 96h 10.4µM* and Pf growth 48h inconclusive.
For O=C(O)c1cccc(Nc2nc(-c3cc4ccccc4oc3=O)cs2)c1 the results were Shiga inhibitor 73.8*, Cycloheximide cs 40.9*, NS1 function inh 19.6%, Pf growth 96h 53.8% and Pf growth 48h 21.3%.
O=C(COc1ccccc1Br)Nc1ccc(S(=O)(=O)N2CCCC2)cc1 was read as Pf growth 96h inconclusive and Pf growth 48h 5.86µM*.
For COc1ccc(S(=O)(=O)N2CCN(C(=O)c3c(C)nn(-c4ccccc4)c3Cl)CC2)cc1 the results were Shiga inhibitor -14.6, Cycloheximide cs 10.8, NS1 function inh -45.5%, Pf growth 96h 4.65µM* and Pf growth 48h 0.0%.
C/C(=N\Nc1nc(C)cc(-c2ccccc2)n1)c1ccc(F)cc1 was read as Shiga inhibitor 10.6, Cycloheximide cs 7.2, NS1 function inh 2.3%, Pf growth 96h -12.7% and Pf growth 48h inconclusive.
For COc1cc(CN2CCC(CO)(CCOc3ccccc3)CC2)cc(OC)c1OC the results were Shiga inhibitor 13.5, Cycloheximide cs -0.8, NS1 function inh -0.6%, Pf growth 96h 8.9% and Pf growth 48h 5.86µM*.
`Cc1cccc(NC(=O)CSc2nc3c([nH]c4ccccc43)c(=O)n2C)c1` gave Shiga inhibitor 17.9, Cycloheximide cs -0.9, NS1 function inh 7.6%, Pf growth 96h inconclusive and Pf growth 48h 19.3%.
Screening C=C1C(=O)O[C@@H]2[C@H]3O[C@]3(C)CCC=C(C)CC[C@@H]12 returned NS1 function inh 5.6%.
COc1ccc(-c2nnc(SCC(=O)N3CCCCC3)o2)c(OC)c1 was read as Shiga inhibitor 25.1, Cycloheximide cs 30.4*, NS1 function inh -0.4%, Pf growth 96h inconclusive and Pf growth 48h 12.3%.
For COCCn1c(=O)[nH]c2cc(C(=O)NCCN3CCN(c4cccc(Cl)c4)CC3)ccc2c1=O the results were Shiga inhibitor 8.6, Cycloheximide cs -2.6, NS1 function inh 3.2%, Pf growth 96h -17.1% and Pf growth 48h inconclusive.
Screening CCOC(=O)c1cc(-c2ccccc2)n(CCC(=O)N2CCN(c3ccc(OC)cc3)CC2)c1C returned Shiga inhibitor -11.2, Cycloheximide cs -3.5, NS1 function inh 14.7%, Pf growth 96h -27.8% and Pf growth 48h inconclusive.
Screening COc1ccc(N(C(=O)CNC(=O)c2ccco2)C(C(=O)NC2CCCCC2)c2cccnc2)cc1 (stereo unspecified) returned Shiga inhibitor -10.7, Cycloheximide cs -4.8, NS1 function inh -4.3%, Pf growth 96h 15.2% and Pf growth 48h 11.0%.
For O=C(Cc1cccs1)Nc1nc(-c2ccccc2)cs1 the results were Shiga inhibitor 28.6, Cycloheximide cs 9.9, NS1 function inh -53.2% and Pf growth 96h 19.1%.
CC(C)C(NC(=O)c1c(F)cccc1F)C(=O)NC1CC(C)(C)NC(C)(C)C1 (stereo unspecified) was read as Shiga inhibitor -10.8, Cycloheximide cs -3.0, NS1 function inh -4.0%, Pf growth 96h 10.5% and Pf growth 48h 8.9%.
For Cc1ccc(N2CCN(C(=O)N3CCOCC3)CC2)cc1C the results were Shiga inhibitor -2.5, Cycloheximide cs -1.9, NS1 function inh -8.2%, Pf growth 96h 1.5% and Pf growth 48h 0.0%.
`Cc1nn(Cc2ccccc2)c(C)c1NC(=O)CCCn1nc([N+](=O)[O-])c(Cl)c1C` gave Shiga inhibitor -18.1, Cycloheximide cs -5.8, NS1 function inh -15.1%, Pf growth 96h inconclusive and Pf growth 48h -22.2%.
Screening Cc1cccc(C)c1C(=NCCCN(C)C)c1ccccc1 returned Shiga inhibitor -0.9, Cycloheximide cs -2.6, NS1 function inh -7.1%, Pf growth 96h 4.65µM* and Pf growth 48h 9.28µM*.
Screening CC(=O)c1cccc(N=Nc2c(C)[nH]c3ccccc23)c1 returned Shiga inhibitor 93.3*, Cycloheximide cs 49.6*, NS1 function inh -10.0%, Pf growth 96h inconclusive and Pf growth 48h 18.4%.
Screening COc1ccc(C)cc1N(C(=O)COc1ccccc1)c1nc2ccccc2s1 returned Shiga inhibitor 15.2, Cycloheximide cs 1.5, NS1 function inh -4.5%, Pf growth 96h inconclusive and Pf growth 48h 10.4µM*.
For CCOC(=O)CSC1=Nc2ccccc2C2=NC(CC(=O)NCc3cccs3)C(=O)N12 (stereo unspecified) the results were Shiga inhibitor -8.7, Cycloheximide cs -1.1, NS1 function inh inconclusive, Pf growth 96h inconclusive and Pf growth 48h 10.4µM*.
`Cc1ccc(/C(N)=N/OC(=O)Cc2cccc3ccccc23)cc1` gave Shiga inhibitor 1.8, Cycloheximide cs -4.4, Pf growth 96h -20.6% and Pf growth 48h -7.1%.

Screening data (PubChem)
